For the experiment, the system named is VDR:RXRa (NR concentration 270 nM, RXRa partner concentration 90 nM). Description: PBM binding z-score (relative to random genomic background probes); higher = stronger binding; sequences stand for … in GC…GCGATTGACAGCGTAGAATGAAGG
As to the method: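 Protein-binding microarray (Agilent 4x180K custom design, double-stranded 60-nt probes: 5' GC cap, 34-nt variable region, 24-nt constant primer region; full probe sequence given). Purified or IVT nuclear receptor:RXRα heterodimers (3:1 NR:RXRα, mostly 270:90 nM) or homodimers were incubated for 1 h in PBS with 2% milk and no ligand, then detected with Alexa488 antibodies. Fluorescence from o1-orientation probes (~5 replicates averaged) was converted to z-scores against 500 random hg19 background probes. Variable regions are seed direct-repeat (DR0–DR5) sites, all their single-nucleotide variants and half-site ablations.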
For CCGACTGCGGCAGAAAGGTTACCATACCATCCGG, the PBM binding z-score turned out to be 0.485.

Turning to ATACCAAGGCGATCGTGAGGTCGTTGATACTAAC, the PBM binding z-score stood at 1.51.

On to GCAGACAGGTGAAACGCAGGTAAGTCAGGGTGGC, for which the PBM binding z-score is -0.562.

As to CCTAGTTCGTCAGGAGGTCACACACCGGATATGA, the PBM binding z-score was 5.03.

On to CCCAGTAGGTTATGGGGCATTCAGGCAACGGTGA, for which the PBM binding z-score was 0.00537.

Consider CCTTATGGGTCACTGACAGGTTATAGCATTTGGA, for which the PBM binding z-score came to 2.89.

In turn, CCTACTGGGCCAAAAAGGTCATTGACGCCGATAA had a PBM binding z-score of 4.36.

ATATGTAGGTTAAGGGTCATTCCGGTTGGTTCGC registered a PBM binding z-score of 5.11.

The sequence CCGACTGGAGCATAAGGTTACCATAAGCCAGCCC displayed a PBM binding z-score of 0.0802.

With TCTTGTAGATCAAAGGTTAACAAAGCCGAAGCCT, the PBM binding z-score worked out at 2.09.

With CTACCAATGTGAACAAGGTCGTTGATTACTATTC, the PBM binding z-score came to 3.77.

The sequence ATATGCAGGTTAGCTGGGGTCATTCAGACTAGGC displayed a PBM binding z-score of 6.21.

In the case of ATCGAAAGGTCGACGAGGTGAGCATACACCGTTT, the PBM binding z-score turned out to be 5.07.

Sequence CAAACTAGGTCACCCGAAGGTCAAAGTCCGCATG yielded a PBM binding z-score of 5.75.

TGAATGAGGTTATAAGATCAGGAAACGTTGCAAA came in with a PBM binding z-score of 1.01.

For the sequence AGATGTAGGTTATCGGGTCATTCAGTTTGCGCAT, the PBM binding z-score amounted to 5.35.

As to CCCAGCAGGCCAATCTGGGTCACTCAAGGCTTGA, the PBM binding z-score amounted to 0.284.

Sequence AATACAGGGTCATCGGAGGCCAGAGTACGCACAG gave a PBM binding z-score of 5.88.

GGAACGAGGGCAAGGTTGATAGCATCTGTCGACG came in with a PBM binding z-score of 0.638.

Sequence CAAACTAGGTCACTGAGGTCAAAGTCCGTGCGTA showed a PBM binding z-score of 7.99.

Turning to TCGAGTAGGTTACCAATGGAGCATTCAGCTTTCT, the PBM binding z-score was -0.303.

Regarding CAAACTAGGTTACCGGAAGGTCAAAGTCCGCATG, the PBM binding z-score was 4.16.

The sequence CCGAGTAGGTTACGGGGCATTCAGGCAACGGTGA had a PBM binding z-score of 0.208.

Turning to ACTAGCAGGCCAAGTTTGGGTCATTCAAACAAAG, the PBM binding z-score is 1.07.

Sequence AGTCAAAGTTCACTAGGTAACGTAAGATTCAGCT came in with a PBM binding z-score of 3.83.

On to GCTGCTAGGTCAACTGATGCTCAGCTAAAGCTCG, for which the PBM binding z-score came out at 1.38.

Take TAGCCTAGGTCATTAGGCCAGTATAGTACGCATC: the PBM binding z-score was 1.69.

Regarding TCTTGTATATCAATAGAGGTTAAGAAAGTGCGCT, the PBM binding z-score worked out at 2.14.

CTCGAAAGGTCGGGTGAGGTGAGTATACGGATAA gave a PBM binding z-score of 3.18.

In the case of GATACAGGCTCAAGGCCAGAGTACGCGTATTGAT, the PBM binding z-score was -0.543.

As for GCAGACTGGTGAAACGCAGGTAACTCAGGGTGGC, the PBM binding z-score was -0.985.

Turning to CCTAGTTGATCAAGGTCACACACGCTATAGGTAC, the PBM binding z-score came to 4.91.

With CCTACTTGGTCAAGGTCACACACGCTATAGGTAC, the PBM binding z-score turned out to be 3.97.

With CAAACTAGGGCAAGAGGTCAAAGTCCGCTTCCCG, the PBM binding z-score was 5.08.

The sequence CGTCAAAGTTCACGGTAACGTAACAGAAAGCAGC came in with a PBM binding z-score of 4.74.

The sequence ACTATTAGTTGAGACGAGGGCAACCCATAGGTTG showed a PBM binding z-score of 0.697.

With TCGTGTAGGTTAGTCGGGGCATTCAGCCAACATA, the PBM binding z-score worked out at 2.72.

ATCTCTAGGTAAATTTCAGTGAAAGATCGATAGA gave a PBM binding z-score of 0.297.

Consider TAGCCTAGGACATTCAGGGGCCAGTATAGAAAGC, for which the PBM binding z-score is -0.174.

In turn, TCTTGTAGATCATTAGAGGTTAAGAAAGTGCGCT displayed a PBM binding z-score of 2.09.
